Hits are enriched below; roughly 6.5% of the tested compounds scored in any of these assays.
Giardia killer = kills Giardia lamblia. Giardia lamblia trophozoite viability. activity change, % at 7.66 µM, hits read low. 340,000 compounds, 0.15% hits. AID 540267; in the data active = activity change below about -80%; inconclusive = between about -30% and that limit;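 also: parasites exposed to compound for two days anaerobically before the ATP read; % is scaled to controls: 0 for no effect and ±100 for the full control effect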
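Giardia trophozoites, 100 cells per well, were exposed to compounds for 48 hrs at 37 deg C under anaerobic conditions; viability was then read as ATP content by bioluminescence after 15-30 min at room temperature.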
HT1080 IDH1KD tx = toxicity to HT-1080 IDH1 knockdown cells (counter line); 360,000 compounds, 2% hits; HT-1080 IDH1 knockdown viability, ATP luminescence, 48 h; AID 686971; Potency, µM (top dose mostly 46.1 µM), without a hit: at the highest dose activity, negative = toxicity, actives largely listed as cytotoxic;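 also: potency is read from the fitted curve at half-maximal effect; 0% = DMSO wells and -100% = cell-free medium wells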
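Cytotoxicity counter-line: IDH1KD HT-1080, 48 h, CellTiter-Glo. Curves classed by r2, magnitude and activity.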
HepG2 tox = counter-screen for TGF-b inhibitors: cytotoxicity in HepG2 cells; AID 588856; Potency, µM (doses to about 46.1 µM), for the others: top-dose activity change, negative = cytotoxicity, hits mostly cytotoxic; HepG2 CAGA-GFP viability, ATP luminescence, 18 h; 410,000 compounds, 0.76% hits; also: potency is read from the fitted curve at half-maximal effect
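HepG2 CAGA-GFP cells (1000/well, DMEM with 1% FBS) received compound, then TGF-beta at 500 pg/mL final, and were incubated 18 hours at 37 degrees C. Viability was read by CellTiter-Glo luminescence. Media-only wells were set as complete cell-killing and DMSO as no toxicity.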
IL1B secr inh = inhibitors of inflammasome signaling (IL-1 beta secretion). activity change, % at 57.5 µM. THP-1 LPS/ATP IL-1B secretion, AlphaLISA, 16 h; active compounds read low. AID 743279. 360,000 compounds, 4.7% hits; in the data active = activity change below about -50%; inconclusive = mostly about -30% to -49%; also: % is scaled to controls: 0 for no effect and ±100 for the full control effect
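THP-1 cells pretreated 1 hr with compounds (up to 57.5 uM final), then stimulated with LPS (250 ng/mL final) plus ATP (1.25 mM final); secreted IL-1B measured by AlphaLISA after 16 hr, decreased signal indicating inhibition.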
TGFb SMAD3 inh = blocks TGF-b signaling. 410,000 compounds, 1.2% hits. AID 588855. HepG2 CAGA-GFP TGF-b/SMAD3 reporter, GFP fluorescence, 18 h; TGF-beta stimulated, 500 pg/mL final. Potency, µM (doses to about 46.1 µM), inactives show top-dose activity, negative = inhibition, actives largely listed as inhibitors; also: potency is read from the fitted curve at half-maximal effect; % is scaled to controls: 0 for no effect and ±100 for the full control effect; nearly all actives have a fitted effect of over 65% in size
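HEPG2 CAGA-GFP, 1000 cells/well; 2 h settle, 37 C; cpd via pin tool; TGF-b 500 pg/mL final; 18 h, 37 C; GFP imaging ex488/em500-530; %Activity normalised to -TGF-b and +DMSO controls; CRC fit, curve class.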
HT1080NT lethal = kills 2HG-producing HT-1080-NT fibrosarcoma cells; HT-1080-NT fibrosarcoma viability, CellTiter-Glo ATP luminescence, 48 h; Potency, µM (doses to about 46.1 µM), for the others: at the highest dose activity, negative = less viability, usual class: cytotoxic; 360,000 compounds, 1.6% hits;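 also: NT is the 2HG producing partner of a matched IDH1 knockdown line; potency is read from the fitted curve at half-maximal effect; 0% = DMSO-treated cells and -100% = media-only wells without cells; nearly all actives have a fitted effect of over 55% in size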
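Viability of the 2HG-overproducing fibrosarcoma line after 48 hours of compound exposure at 37 degrees C was determined by luminescence with CellTiter-Glo, and concentration-effect curves were then fitted and categorized.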
* marks the source's active call; other numbers are inactive results; u = inconclusive; x = not tested or not shown. Unless noted, calls follow the shape of the dose curve; as a rule, active = well fitted curve in the direction sought with a large enough effect; inconclusive = small, poorly fitted or top-dose-only effect, or another doubt; inactive = no such curve, though single readings can be large; an effect the other way counts as inactive or inconclusive.

SMILES	Giardia killer	HT1080 IDH1KD tx	HepG2 tox	IL1B secr inh	TGFb SMAD3 inh	HT1080NT lethal
C=C1C(=O)[C@]23C[C@H]1CC[C@H]2[C@]1(C)[C@@H](O)CC[C@@](C)(C(=O)O)[C@H]1C[C@@H]3O	x	u	-89%	-75*	8.9µM*	u
O=C(NCCN1CCN(c2ccc([N+](=O)[O-])cc2)CC1)NCc1ccccc1	-1	-16%	-18%	-16	u	-7%
CC(C)C[C@H]1CN([C@@H](CC(C)C)CN2CCC[C@@H]2CN2C(=S)NC[C@@H]2Cc2ccc(O)cc2)C(=S)N1CC1CCCCC1	x	15µM*	-55%	u	u	21µM*
CC(C)OCCCNC(=O)c1c(N)n(/N=C/c2ccccn2)c2nc3ccccc3nc12	29	9%	1%	-10	1%	22%
CCN(c1ccccc1)S(=O)(=O)c1ccc(NCC2COc3ccccc3O2)nc1 (configuration not stated)	20	u	-26%	u	u	-28%
Clc1cccc(-c2nc3ccc(Br)cn3c2Cc2ccccc2)c1	x	-15%	-5%	20	u	-28%
CCn1ncc(Br)c1C(=O)Nc1ncc(C)s1	1	4%	30%	9	14%	3%
CCOc1ccc(NC(=O)c2cc3c(C)nc4ccccc4c3o2)cc1	-14	u	-3%	19	-12%	u
COc1cc(Nc2c3ccccc3nc3ccccc23)cc(OC)c1OC	-3	u	-76%	-95*	u	10µM*
O=C(CCc1nc(-c2ccccc2F)no1)NCCN1CCN(Cc2ccccc2)CC1	1	-9%	-11%	10	u	-2%
Cc1cccc(NC(=O)CN(C)CC(=O)NC(c2ccccc2)c2ccccc2)c1C	11	1%	-13%	-28	u	-1%
O=C(CNc1cccc([N+](=O)[O-])c1)NCCCc1ccccc1	47	-5%	-15%	-96*	-2%	-6%
CC[C@@H](C(=O)[C@@H](C)[C@@H](O)[C@H](C)CCc1ccc(C)c(O)c1C(=O)O)[C@H]1O[C@](CC)([C@H]2CC[C@](O)(CC)[C@H](C)O2)C[C@@H]1C	-11	6.5µM*	-101%	-92*	10µM*	1.6µM*
FC(F)Oc1ccc(C2N=C(c3ccccc3)NO2)cc1 (configuration not stated)	17	9%	4%	-12	9%	12%
CC1=CC2C(C(O)CC3(C)C2CC(C)C32OCOC23COCO3)C2(C)C/C(=C\O)C(=O)C=C12 (configuration not stated)	-10	7.3µM*	11µM*	-104*	5.6µM*	18µM*
Cc1ccc(N(CC(=O)NC2CCCC2)C(=O)CCC(=O)Nc2nccs2)c(C)c1	5	-14%	-15%	-54*	u	-11%
Cc1ccc(Nc2nc(C)c(NC(=O)c3ccc(C)cc3)c(Nc3ccc(C)cc3)n2)cc1	x	x	-18%	x	14µM*	x
CN(CC(=O)Nc1cccc(F)c1)C(=O)CCCN1C(=O)c2cccc3cccc(c23)C1=O	6	-9%	0%	-65*	-13%	-10%
O=C(COC(=O)CNC(=O)c1cccc(F)c1)NCCC1=CCCCC1	0	6%	-29%	4	-17%	8%

High-throughput results from PubChem BioAssay.
